Values joined by “and” are separate entries in the source; they are usually repeats but may differ in a detail not shown here. Identical values can stand only once. About 5,100 (32%) of roughly 16,000 compounds were called active. Another 25% or so got no clear call; they are omitted. Some of the results follow. A number with no mark means an inactive call. The call rests on the fitted dose curve; in most records, active means well fitted curve in the direction sought with a large enough effect; inconclusive means small, poorly fitted or top-dose-only effect, or effect the other way; inactive means no such curve, though single readings can be large or run the other way.
On the % scale 0 is the no-effect control and ±100 the full control effect.

For this test, the target named is Cytochrome P450 3A4 (Homo sapiens) (UniProt P08684). The experiment in a line: Cytochrome panel assay with activity outcomes. The following applies: recombinant CYP, pro-luciferin dealkylation, luminescence, p450-cyp3a4; series mostly up to 57.1 µM.
Chain of Cytochrome P450 3A4 (Homo sapiens) (P08684 whole entry, looked up): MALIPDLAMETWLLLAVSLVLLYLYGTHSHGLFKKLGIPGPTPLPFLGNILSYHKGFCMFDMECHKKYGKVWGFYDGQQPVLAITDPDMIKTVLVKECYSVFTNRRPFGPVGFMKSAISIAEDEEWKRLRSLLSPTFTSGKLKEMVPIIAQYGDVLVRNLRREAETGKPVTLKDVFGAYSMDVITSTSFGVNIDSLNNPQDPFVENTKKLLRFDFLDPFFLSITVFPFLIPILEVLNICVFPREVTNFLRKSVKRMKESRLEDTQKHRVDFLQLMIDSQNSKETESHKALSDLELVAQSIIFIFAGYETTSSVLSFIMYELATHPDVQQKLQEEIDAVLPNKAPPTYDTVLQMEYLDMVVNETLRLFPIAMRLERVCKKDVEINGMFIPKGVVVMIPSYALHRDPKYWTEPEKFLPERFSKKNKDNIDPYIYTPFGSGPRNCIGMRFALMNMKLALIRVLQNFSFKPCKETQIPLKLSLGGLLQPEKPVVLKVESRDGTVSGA
`O=C1C[C@@H](O)[C@@H](O)[C@H]2[C@@H]3C(=O)N(C4CCCCC4)C(=O)[C@@H]3CC[C@H]12`: the activity, negative = inhibition was -5.08% [at 11.4 µM] and -17.3% [at 11.4 µM] and -26.5% [at 11.4 µM].

For the molecule `Nc1[nH]c(=O)nc2c1ncn2[C@H]1O[C@@H](CO)[C@@H](O)[C@@H]1O`, the activity, negative = inhibition was -8.49% [at 11.4 µM]. In general, AC50 refers to the midpoint of the concentration-response curve, whichever way the signal moves. As to `CCCC(=O)Nc1c2c(nn1-c1ccc(C)cc1C)CSC2`, the AC50 is 7.08 µM (active). On the same count and under the same terms, under `COc1cc(/C=C(/NC(=O)c2ccccc2)C(=O)Nc2ccccc2)c([N+](=O)[O-])cc1OC` stands 0.794 µM (active); under `COC(=O)[C@@]1(Cc2ccccc2)[C@H]2c3cc(C(=O)N4CCCC4)n(CC4CC4)c3C[C@H]2CN1C(=O)c1ccccc1`, 3.16 µM (active).

As to `CCOC(=O)c1c(NC(=O)Cn2nc([N+](=O)[O-])c(Br)c2C)sc2c1CCC(C)C2` (stereo not drawn), the activity, negative = inhibition was -21.8% [at 2.29 µM]. With `CC(C)=NOCc1ccc(-c2cc(-c3ccccc3)no2)cc1`, the activity, negative = inhibition is 5.94% [at 11.4 µM].

As to `NCCSC[C@H](N)C(=O)O`, the activity, negative = inhibition was -7.49% [at 11.4 µM].

For the molecule `Clc1ccc(Cl)c(OCc2cc(-c3ccccc3Cl)on2)c1`, the AC50 result was “inactive”. Still for that read-out and setting: under `N#Cc1cccc(NC(=O)N2CC[C@@]3(CCCN(C(=O)c4ccncc4)C3)C2)c1` stands 15.8 µM (active).

In the case of `CCN(CC)C(=O)CSc1nnc(-c2cc3ccccc3cc2O)n1CC`, the AC50 was 7.94 µM (active). The same measure, in the same setting: under `O=C(NC1CCCc2ccccc21)C1CCN(S(=O)(=O)N2CCCCCC2)CC1` (stereo not drawn) stands 7.94 µM (active).

Consider `C[C@H]1O[C@@H](CC(=O)O)Cc2c1c(O)c1c(O)cc(-c3cc(=O)c4c(=O)c5c(c(=O)c=4c3=O)C[C@H](CC(=O)O)O[C@@H]5C)c(O)c1c2O`, for which the activity, negative = inhibition was -6.62% [at 11.4 µM].

`COC(=O)Cn1c(=O)c2c(nc(Br)n2Cc2ccccc2Cl)n(C)c1=O`: the activity, negative = inhibition was -4.19% [at 2.29 µM]. Take `COCCn1c(=O)c(-c2ccccc2)nc2cnc(Nc3cccc(OC)c3)nc21`: the AC50 entry was “inactive”. Consider `CC1(C)Oc2ccc(C#N)cc2[C@H](N2CCCC2=O)[C@H]1O`, for which the AC50 result is “inactive”. Consider `CCOC(=O)c1cc2c(C(F)(F)F)cc(-c3ccccc3)nc2o1`, for which the activity, negative = inhibition is -1.96% [at 2.29 µM]. `COc1cc(C2C(C#N)=C(N)N(c3sc4c(c3C#N)CCCC4)C3=C2C(=O)CC(C)(C)C3)cc(OC)c1OC` (stereo not drawn): the AC50 is 0.501 µM (active).

For the molecule `O=C(NCC1CCCO1)/C(=C\c1ccco1)NC(=O)c1ccccc1` (stereo not drawn), the AC50 result is “inactive”. Still for that read-out and setting: under `CN(Cc1ccco1)c1ncncc1-c1ccccc1C(F)(F)F` stands 1.26 µM (active).

`COc1ccc(C(=O)N/N=C(\C)Cn2nc([N+](=O)[O-])cc2C)cc1`: the activity, negative = inhibition was -3.05% [at 2.29 µM]. As to `O=C(O)[C@H](Cc1c[nH]c2ccccc12)N1C(=O)c2ccccc2C1=O`, the activity, negative = inhibition is -3.21% [at 11.4 µM]. Still for that read-out and setting: under `Cc1ccc(N=Nc2c(O)ccc3cc(S(=O)(=O)O)ccc23)cc1` stands -19% [at 11.4 µM]. As for `Cc1nnc(NS(=O)(=O)c2ccc(N)cc2)s1`, the activity, negative = inhibition was -9.45% [at 25.6 µM].

In the case of `CC(C)(CO)Cc1cc(C(C)(C)C)c(O)c(C(C)(C)C)c1`, the AC50 is 2.51 µM (active). Still for that read-out and setting: to `CCCCC(C=O)NC(=O)C(CC(C)C)NC(=O)OCc1ccccc1` (stereo not drawn) belongs 15.8 µM (active). In the case of `Cc1ccc(-c2nc3ncccn3c2NC(=O)C2CC2)cc1`, the AC50 entry is “inactive”. On the same count and under the same terms, to `CC1CCCC(C)N1C(=O)c1ccccc1Nc1ccc(SC(F)F)cc1` (stereo not drawn) belongs 10 µM (active). In the case of `Cc1cc(=Nc2ccc3c(c2)c(N)cc(C)[n+]3C)nc(N)n1C`, the activity, negative = inhibition was 3.03% [at 11.4 µM]. As for `CN1C(=O)c2ccccc2C(C(=O)O)C1c1cn(C)c2ccccc12` (stereo not drawn), the activity, negative = inhibition was 7.7% [at 2.29 µM].

Turning to `O=C1[C@H]2[C@H]3[C@H](O)[C@H](O)C/C(=N/OCc4ccccc4)[C@H]3CC[C@@H]2C(=O)N1Cc1ccc2c(c1)OCO2`, the AC50 is 1 µM (active). As for `COc1ccc2nc(C)cc(SCC(=O)NNC(=O)COc3ccc(C)cc3)c2c1`, the AC50 is 2.24 µM (active). In the case of `N=C(N)c1ccc(N=Nc2c(O)ccc3c2[nH]c2ccccc23)cc1`, the activity, negative = inhibition was -6.87% [at 11.4 µM].

As to `Cc1ccc(C(C(=O)NC2CCCCC2)N2CCN(C(=O)c3ccco3)CC2)cc1` (stereo not drawn), the activity, negative = inhibition was -19.6% [at 2.29 µM]. For `O=c1[nH]c2[nH]c(=S)[nH]c(=S)c2[nH]1`, the activity, negative = inhibition was -17.9% [at 11.4 µM]. For the molecule `O=C(c1ccc(Cl)cc1)N1CCCC(c2ccccc2)=N1`, the activity, negative = inhibition was 13% [at 2.29 µM]. For the molecule `CO[C@H]1C[C@@H]2C[C@H](O)C[C@@H](CC(=O)O[C@@H](/C=C\CC(C)C)C[C@@H]3CC[C@H](C)[C@@H](C1)O3)O2`, the activity, negative = inhibition was -7.29% [at 11.4 µM]. Same read-out and setting: to `COc1cc(C(=O)NC(=S)Nc2ccc(Cl)c(C(=O)O)c2)cc(OC)c1OC` belongs -9.66% [at 11.4 µM]. With `c1ccc(N2CCN(CCCOc3ccc4c(c3)OCO4)CC2)cc1`, the AC50 is 3.16 µM (active). On the same count and under the same terms, to `O=S(=O)(Nc1ccc(Cc2ccncc2)cc1)c1cccs1` belongs 0.355 µM (active). Same read-out and setting: under `CNc1cc(-c2ccccc2CN(C)C)ncn1` stands “inactive”.

Take `NC(=O)c1cc[n+](CC2=C(C(=O)[O-])N3C(=O)[C@@H](NC(=O)Cc4cccs4)[C@@H]3SC2)cc1`: the activity, negative = inhibition was -15.1% [at 25.6 µM]. Turning to `c1ccc(-c2nc(N3CCCCCC3)nc(-n3ccnc3)n2)cc1`, the AC50 is 0.708 µM (active). `CCOc1ccc(CCNC(=O)CCCN2C(=O)c3ccccc3C2=O)cc1OCC`: the AC50 is 7.08 µM (active). As for `CC(C)=CCC/C(C)=C/CO/N=C1/C[C@@H](O)[C@@H](O)[C@@H]2[C@@H]3C(=O)N(C[C@@H]4CCCO4)C(=O)[C@H]3CC[C@@H]12`, the activity, negative = inhibition is -23% [at 11.4 µM]. Regarding `C[C@H](C(=O)O)c1cccc(Oc2ccccc2)c1`, the activity, negative = inhibition is -0.468% [at 25.6 µM].

On to `COc1ccc2[nH]cc(CCNc3nc(-c4ccccc4OC)nc4ccccc34)c2c1`, for which the AC50 is 2.51 µM (active). For the molecule `CCC(C(=O)NC(C)(C)C)N(C(=O)Cn1nnc(-c2cccs2)n1)c1cnc2ccccc2c1` (stereo not drawn), the AC50 is 2 µM (active). `Nc1nccc(Nc2ccc(S(N)(=O)=O)cc2)n1`: the activity, negative = inhibition was -5.22% [at 11.4 µM]. `COc1ccc(NC(=O)N2CCCC3(CCN(C(=O)c4ccc(OC)cc4)CC3)C2)cc1`: the AC50 was 12.6 µM (active). As for `CC(=O)N1CCc2cc(S(=O)(=O)CCC(=O)Nc3c(C)n(C)n(-c4ccccc4)c3=O)ccc21`, the AC50 entry was “inactive”.

Turning to `CN(C)CCOC(=O)C1(c2ccccc2)CCOCC1`, the AC50 result was “inactive”.

As to `CCN(c1ccccc1)c1cc(NC)[n+](C)c(C)n1`, the AC50 entry was “inactive”. The same measure, in the same setting: to `COc1ccc(/C=N/NC(N)=S)cc1OC(=O)c1cccc2ccccc12` belongs 2.24 µM (active); to `NC(=O)C1(N2CCCCC2)CCN(C(=S)Nc2ccc(Cl)cc2)CC1`, “inactive”. As for `CCS(=O)(=O)N1CCCC(C(=O)NCCCOC(C)C)C1` (stereo not drawn), the AC50 result is “inactive”.

As for `COCCNC(=O)CSc1ncnc2sccc12`, the activity, negative = inhibition was 0.766% [at 2.29 µM].

Turning to `c1ccc(Cn2c(CN3CCCC3)nc3ccccc32)cc1`, the activity, negative = inhibition was -12.3% [at 2.29 µM]. On the same count and under the same terms, to `NC(N)=NC(N)=Nc1ccc(S(=O)(=O)O)cc1` belongs -0.586% [at 11.4 µM]; to `CC(C)/C(=N/[N+](C)(C)C)c1ccccc1`, -14.9% [at 11.4 µM].

Turning to `COc1ccc2oc(=O)c(C(=O)Oc3ccc(NC(C)=O)cc3)cc2c1`, the AC50 result is “inactive”. The same measure, in the same setting: under `N#Cc1ccc(C(c2nnnn2C2CCCC2)N2CCC(Cc3ccccc3)CC2)cc1` (stereo not drawn) stands 4.47 µM (active); under `COc1ccccc1OCCCOc1ccc([N+](=O)[O-])cc1Cl`, 14.1 µM (active); under `CN(C)Cc1ccccc1-c1cc(NC2CC2)ncn1`, 25.1 µM (active). As to `COc1ccc(Nc2ncnc3sc(-c4ccccc4)cc23)cc1`, the half-maximal activity concentration (AC50) is 11.2 µM (active). Turning to `C/C(CC(=O)NCCCN1CCOCC1)=N\NC(=O)COc1ccc(Cl)cc1`, the AC50 was 15.8 µM (active). Turning to `Cc1ccnc(N)c1`, the AC50 entry was “inactive”.

For the molecule `Cc1ccc(OC(=O)N2CCOCC2)cc1`, the AC50 entry was “inactive”. On to `O=S(=O)(O)c1ccc2c(N=Nc3cccc4ccccc34)c(O)c(S(=O)(=O)O)cc2c1`, for which the activity, negative = inhibition was 5.97% [at 11.4 µM]. Consider `COC(=O)CCSc1cc([N+](=O)[O-])cc2c1c(C1OCCS1)nn2-c1ccccc1` (stereo not drawn), for which the AC50 is 14.1 µM (active). Still for that read-out and setting: under `Cc1ccc(S(=O)(=O)N2CCN(C(=O)CN3CCN(C)CC3)C2)cc1` stands “inactive”. For the molecule `CCC/C=C(\CCC)C(NC(=O)Cc1ccccc1)c1ccc(C(=O)OC)cc1` (stereo not drawn), the AC50 is 3.98 µM (active).

Take `O=C(c1cnccn1)N1CCC[C@@]2(CCN(c3cccc(-c4ccccc4)c3)C2)C1`: the AC50 was 3.98 µM (active).

As to `CCOC(=O)NC(NC(=O)OCC)C(=O)c1ccc(F)cc1`, the AC50 entry is “inactive”.

For the molecule `O=c1cc(CSc2nnc(-c3cccnc3)n2-c2ccccc2F)nc2sccn12`, the AC50 was 2.82 µM (active). For the molecule `O=C(COc1ccc([N+](=O)[O-])cc1)NCc1ccccc1`, the AC50 result is “inactive”. For `Cc1ccc(CNC(=O)[C@H]2C[C@@H]2[C@H](NP(=O)(c2ccccc2)c2ccccc2)c2ccccc2)c(F)c1F`, the AC50 was 0.316 µM (active).

`CCC/C=C(\CCC)C(NS(=O)(=O)c1cccs1)c1ccc(C(=O)OC)cc1` (stereo not drawn): the AC50 is 3.16 µM (active). Turning to `COc1cccc(C(=O)Nc2ccc(NC(=O)c3ccco3)cn2)c1`, the activity, negative = inhibition was -4.16% [at 2.29 µM]. Turning to `CC(=O)Nc1sc2c(c1CN1CCN(C)CC1)CCCC2`, the AC50 entry was “inactive”. On the same count and under the same terms, to `COc1ccc(CNC(=O)c2csc(Cc3ccc(OC)cc3)n2)cc1` belongs 3.16 µM (active).

On to `CCOc1ccc(N(C(=O)/C=C/C(=O)Nc2cc(C)on2)C(C(=O)NC2CCCC2)c2ccccc2C)cc1` (stereo not drawn), for which the AC50 was 0.891 µM (active). The same measure, in the same setting: under `Cc1ccc(C)c(-c2cc(C(=O)Nc3sc(C)c(C)c3C(N)=O)c3ccccc3n2)c1` stands 2.82 µM (active); under `COc1ccc(Oc2c(C=O)c3ccccc3n2C)cc1`, 17.8 µM (active). For the molecule `CCC/C=C(\CCC)C(NS(=O)(=O)c1cccc2cccnc12)c1ccc(C(=O)OC)cc1` (stereo not drawn), the concentration at half-maximal activity (AC50) is 5.01 µM (active).

Consider `C[C@H](CO)NC(=O)[C@H](C)[C@H]1C[C@]1(C)[C@H](NC(=O)OCc1ccccc1)c1ccccc1`, for which the AC50 was 3.98 µM (active). On the same count and under the same terms, under `CC(=O)c1ccc(N2CCC(c3cc(-c4ccc(Cl)cc4Cl)n[nH]3)CC2)c([N+](=O)[O-])c1` stands 12.6 µM (active); under `Cc1nn(C(C)C(=O)Nc2sc3c(c2C#N)CCCC3)c(C)c1[N+](=O)[O-]` (stereo not drawn), 15.8 µM (active).

For the origin of these results see PubChem BioAssay AID1851 (National Center for Advancing Translational Sciences (NCATS), 2009).
